The list is not random: actives were taken first. Their share in the collection is about 12%.
HP1b binding inh = HP1-beta chromodomain-methylated histone interaction inhibition; P83916; AlphaScreen HP1-beta / biotin-H3K9me3 peptide binding; Potency, µM (series often up to 114 µM), hits mostly inhibitors; 390,000 tested, 0.56% active; also: nearly all actives have a fitted effect of over 70% in size
Target sequence (P83916 whole entry, looked up): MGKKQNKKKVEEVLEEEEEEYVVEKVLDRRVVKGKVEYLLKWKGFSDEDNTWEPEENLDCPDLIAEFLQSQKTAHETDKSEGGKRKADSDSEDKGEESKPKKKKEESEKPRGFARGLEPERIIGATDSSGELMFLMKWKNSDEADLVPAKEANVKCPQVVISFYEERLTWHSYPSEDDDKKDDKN
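Compound inhibition of the preformed complex between 50 nM HP1-beta and 50 nM biotinylated H3K9me3 peptide was read by AlphaScreen. Buffer was PBS pH 7.4 with 0.01% Tween-20. Incubations ran 30 min at room temperature, with 10 ug/mL donor/acceptor beads.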
BAZ2B inh = inhibitors of human BAZ2B bromodomain; Q9UIF8; AlphaScreen BAZ2B-H3K14Ac peptide displacement; Potency, µM (series often up to 114 µM), usual class: inhibitors; 360,000 tested, 4.4% active; also: nearly all actives have a fitted effect of over 60% in size
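Multi-concentration screen (max 110 uM) measuring displacement of acetylated histone H3 peptide from BAZ2B by AlphaScreen, using 50 nM protein, 50 nM peptide and 10 ug/mL streptavidin donor plus Ni-chelate acceptor beads.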
TDP1 inh = inhibitors of human tyrosyl-DNA phosphodiesterase TDP1; recombinant TDP1, AlphaScreen DNA substrate cleavage; 350,000 tested, 0.28% active; Q9NUW8; Potency, µM (top dose mostly 130 µM), hits mostly inhibitors; also: nearly all actives have a fitted effect of over 40% in size
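Enzyme-compound mixtures sat 15 min at room temperature, followed by a 5 min reaction with 15 nM final substrate and 10 min with AlphaScreen beads. Recombinant human Tdp1 was used at 1 nM final.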
G9a inh = inhibitors of human histone lysine methyltransferase G9a. 350,000 tested, 8.8% active. Q96KQ7. G9a H3K9 monomethylation, AlphaScreen, 2 h. AID 504332. Potency, µM (top dose mostly 102 µM), usual class: inhibitors; also: nearly all actives have a fitted effect of over 75% in size
Target sequence (Q96KQ7 913-1193 limits assumed): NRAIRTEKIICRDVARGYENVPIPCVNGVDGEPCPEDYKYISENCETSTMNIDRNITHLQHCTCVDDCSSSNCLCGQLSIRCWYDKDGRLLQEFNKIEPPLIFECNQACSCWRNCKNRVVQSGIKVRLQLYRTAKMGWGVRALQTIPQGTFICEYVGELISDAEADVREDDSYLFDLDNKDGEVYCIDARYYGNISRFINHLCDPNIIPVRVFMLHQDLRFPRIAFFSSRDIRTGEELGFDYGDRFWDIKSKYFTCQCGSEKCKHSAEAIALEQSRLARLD
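Readings reflect AlphaScreen signal from monomethyl-H3K9 antibody detection. HMT at 20 nM; substrate b-H3K9 500 nM; cofactor SAM 20 uM; 2 h RT reaction; compounds tested as titrations in qHTS with 15 min preincubation.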
Sfp PPTase inh = Sfp phosphopantetheinyl transferase inhibition; Q9F4F7; Biochemical Sfp PPTase activity, qHTS; Potency, µM, most hits filed as inhibitors; 310,000 tested, 3.5% active; AID 1490;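 also: the enzyme is Sfp with the accession as filed and its product quenches rhodamine fluorescence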
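With Hepes-Na pH 7.6 buffer containing 10 mM MgCl2, Sfp (15 nM) modified BHQ-2-YbbR (12.5 uM) using rhodamine-CoA (5 uM). Two reads 30 minutes apart at 525/598 nm yielded each well's rate.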
JMJD2A Tudor = JMJD2A Tudor domain (human) inhibition; Potency, µM (highest dose often 114 µM), usual class: inhibitors; 390,000 tested, 4.4% active; AlphaScreen JMJD2A-Tudor / H3K4me3 peptide binding; O75164; also: nearly all actives have a fitted effect of over 50% in size
A number is an active result; n = inactive; u = inconclusive; x = no result given; ! = not confirmed by another sample; [ ] = remark or other dose. Calls follow the shape of the dose curve; as a rule, active = well fitted curve in the direction sought with a large enough effect; inconclusive = small, poorly fitted or top-dose-only effect, or another doubt; inactive = no such curve, though single readings can be large; an effect the other way counts as inactive or inconclusive.

SMILES | HP1b binding inh | BAZ2B inh | TDP1 inh | G9a inh | Sfp PPTase inh | JMJD2A Tudor
CC(C)NC(=O)CCCN1C(=O)c2ccccc2Sc2ncccc21 | n | n | x | u | n | n
CCN(CC(=O)N1CCCC1)S(=O)(=O)c1ccc(OC)cc1 | n | n | x | x | n | n
Cc1cccc(-c2nsc(SCC(=O)NCc3ccco3)n2)c1 | n | n | n | 31.6µM | u | n
[O-]/[N+](=C\c1ccncc1)c1ccc(Br)cc1 | n | u | n | 39.8µM | u | n
Cc1cc(NC(=O)CCCN2C(=O)/C(=C\c3cccs3)SC2=S)no1 | n | n | n | n | n | n
O=C1C(Cl)=C(N2CCCCC2)C(=O)N1c1ccccc1Cl | n | n | n | n[12.7 µM] | n | n
O=[N+]([O-])c1ccc([N+](=O)[O-])c(Nc2ccc(N3CCOCC3)cc2)c1 | u | 18µM | n | n[12.7 µM] | n | 18µM
O=C(NCc1n[nH]c(=S)n1-c1ccc(Br)cc1)c1ccc(S(=O)(=O)N2CCCCC2)cc1 | n | n | n | 7.94µM | n | n
Nc1nc(=O)n(C2CCCCO2)cc1Br (configuration not stated) | n | x | x | x | x | n
Fc1ccc(C(Nc2ccccn2)c2c[nH]c3ccccc23)cc1 (configuration not stated) | n | n | n | 39.8µM | n | u
C#CCOCCOCCOCCNc1nc(N2CCN(C(=O)[C@H](CCCCN)n3cc(CN)nn3)CC2)nc(N2CCN(C(=O)[C@H](CCCCN)n3cc([C@@H](N)CC(N)=O)nn3)CC2)n1 | n | x | x | x | x | 35µM
O=C(O)c1ccc(/C=N/NC(=O)c2cc3c(ccc4ccccc43)o2)cc1 | n | 71µM | 40µM | u | n | u
O=C(Nc1cccnc1)C(Cc1ccccc1)n1cccc1 (configuration not stated) | n | u | n | 50µM | n | n
CCN1C(C)=C(C)S/C1=C1\SC(=S)N(N)C1=O | n | n | n | x | 20µM | n
Cc1cccc(Nc2nnc(SCC(=O)NC(=O)CN3CCCC3=O)s2)c1 | n | n | n | n[12.7 µM] | x | n
CCCC(=O)N(C1CC(C)C(C#N)(C#N)C1(C#N)C#N)N(C)C (configuration not stated) | n | n | x | 7.1µM | 1.8µM | n
CC(C)c1ccc2oc(=O)cc(CN3CCN(c4ccc(F)cc4)CC3)c2c1 | n | n | n | 50µM | n | n
CC(=O)Nc1ccc(Cc2nc3c([nH]2)c(=O)n(C)c(=O)n3C)cc1 | x | n | n | n[2.33 µM] | n | x
C/C(=N\NC(=O)c1nnn(-c2nonc2N)c1C(C)C)c1ccc2ccccc2c1 | n | n | n | n | n | n
Cc1cc(NC(=O)CSc2nnc(-c3ccc([N+](=O)[O-])cc3)o2)no1 | n | 22.4µM | n | n | n | 89.1µM
COc1ccc(C(N)=S)c(OC)c1 | n | n | n | 8.9µM | 45µM | n
CCOc1ccc(NS(=O)(=O)c2ccc3[nH]cc(C(=O)N(C)Cc4ccccc4)c(=O)c3c2)cc1 | n | u | n | u | x | n
CCC(Sc1ccccn1)C(=O)Nc1cccc([N+](=O)[O-])c1 (configuration not stated) | n | n | x | x | 56.2µM | n
CN(C)CCCN(C(=O)c1ccc(C(=O)c2ccccc2)cc1)c1nc2ccc(F)cc2s1 | n | u | n | u | n | n
Cc1sc2ncn(CC(=O)NCc3ccco3)c(=O)c2c1-c1ccc(F)cc1 | n | u | n | u | 18µM | n
SMILES | HP1b binding inh | BAZ2B inh | TDP1 inh | G9a inh | Sfp PPTase inh | JMJD2A Tudor
CCC1=C2CC[C@H]3C(=O)N(CC(=O)OC)C(=O)[C@H]3[C@H]2[C@@]2(C)C(=O)N(CC3CC3)C(=O)N2C1=O | x | x | n | x | 50.1µM | x
CC(=O)c1cccc(OCC(=O)c2cc(C)n(-c3cc(C)on3)c2C)c1 | n | u | n | 50µM | n | n
O=C(O)CN1C(=O)/C(=C\c2cccc(OCc3ccccc3F)c2)SC1=S | u | n | x | u | n | u
O=C(N/N=C/c1ccccc1F)C(=O)N1CCCCCC1 | n | n | n | n | n | n
COC(=O)c1[nH]c(C)c(/C(O)=C2\C(=O)C(=O)N(CCN3CCOCC3)C2c2ccccc2OC)c1C (configuration not stated) | n | n | n | 50.1µM | n | 50.1µM
Cc1cnc(C(=O)NC2CCSc3ccccc32)cn1 (configuration not stated) | n | n | n | 45µM | n | n
Cc1[nH]c2ccccc2c1/C=N/Nc1cccc(C(=O)O)c1 | n | u | n | 3.98µM | n | u
COc1ccc(O)c(/C=C2/SC(=S)N(Cc3ccccc3)C2=O)c1 | u | 32µM | x | 4.5µM | u | 40µM
Cc1cc(C)cc(C(=O)NC(CC(N)=O)c2ccc(NC3CCCCCCCCCCC3)c([N+](=O)[O-])c2)c1 (configuration not stated) | n | u | x | 45µM | n | u
O=C(O)CCCCCNC(=O)Nc1ccc2c(c1)OCCO2 | n | n | n | n | n | n
COC(=O)c1ccc([C@H]2Nc3ccc(S(=O)(=O)Nc4ccc(C)cc4)cc3[C@H]3C=CC[C@H]32)cc1 | n | u | x | 3.5µM | x | u
Cc1ccccc1-c1nc(CS(=O)(=O)CC(=O)NCCCN2CCN(C)CC2)c(C)o1 | n | n | n | n | n | n
COc1ccc2[nH]c(=O)c(C(c3nnnn3CC3CCCO3)N3CCCCC3)cc2c1 (configuration not stated) | n | n | n | x | n | n
COc1ccccc1/C=C/CN1CC(C)OC(C)C1 (configuration not stated) | u | 45µM | n | u | n | 3.2µM
COc1ccc(-c2nnc(NC(=O)c3ccc(S(=O)(=O)N4COCC4(C)C)cc3)o2)cc1 | n | 56.2µM | n | n[2.33 µM] | n | n[11.4 µM]
CCN(CC)C(=O)COC(=O)c1cc(-c2ccc(OC)cc2)nc2ccccc12 | n | n | n | n | n | n
O=C(CCNS(=O)(=O)c1ccc(OC(F)(F)F)cc1)NC1CC1 | n | x | n | x | x | n
CCn1cc(C(=O)O)c(=O)c2cc(F)c(N3CCNC(C)C3)c(F)c21 (configuration not stated) | x | x | n | 11µM! | n | x
O=C(O)c1cccc(-n2cccc2/C=C\[N+](=O)[O-])c1 | u | u | x | x | n | 22µM
O=C(Nc1ccc(O)c2c(=O)cc(-c3ccccc3Cl)oc12)c1ccc(Cl)c(Cl)c1 | n | n | n | n[12.7 µM] | 79µM! | n
CCc1ccc(OCC(=O)N/N=C/c2cc([N+](=O)[O-])ccc2N2CCOCC2)cc1 | n | n | n | n | n | n
COc1cccc(C(=O)NCCS(=O)(=O)N2CCC3(CC2)OCCO3)c1 | n | n | x | 16µM | x | n
Cc1cc(F)ccc1S(=O)(=O)Nc1ccc(O)c(Sc2ncn[nH]2)c1 | n | n | n | 40µM | u | n
Cc1cc(Cl)ccc1NC(=O)COC(=O)c1cc([N+](=O)[O-])ccc1N1CCOCC1 | n | n | n | 56.2µM | x | u
O=C(COc1ccccc1Cl)NNC(=O)c1ccc2nc[nH]c2c1 | n | n | n | n | x | n
SMILES | HP1b binding inh | BAZ2B inh | TDP1 inh | G9a inh | Sfp PPTase inh | JMJD2A Tudor
COc1ccc(Cl)cc1-c1nc(SCC(=O)NCCN2C(=O)CSC2=O)n[nH]1 | n | n | n | n | n | n
Cc1ccc(NC(=O)COc2ccc(Br)cc2C)cc1 | n | n | n | n | n | n
Cc1ccc2c(=O)cc(C(=O)Nc3nnc(C)s3)oc2c1 | n | u | n | u | x | u
O=c1ccn(C2OC(COP(=O)(O)OP(=O)(O)OP(=O)(O)O)C(O)C2O)c(=O)[nH]1 (configuration not stated) | x | x | n | x | n | x
CC(=O)c1ccc(S(=O)(=O)N2CCC(C(=O)Nc3ncc(C)s3)CC2)cc1 | n | x | n | x | x | n
Cc1nc2nc[nH]c2cc1Br | n | n | n | n | n | n
